# Compounds with a hit are over-represented: about 9.2% of the library has one in this group of screens.
# NPC1 prom act: activators of NPC1 promoter; hit rate 2.4% among 320,000; Potency, µM (titrated, usually from 9.22 µM), inactives show at the highest dose activation, actives largely listed as activators; AID 485313; Huh7 NPC1 promoter luciferase reporter, 24 h; further: % of control where 0% means no effect; nearly all actives have a fitted effect of over 60% in size
#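 Huh7 cells stably carrying NPC1 promoter–luciferase, plated in Opti-MEM with 10% FBS for 2 h, were exposed to compound in DMSO for 24 h at 37 °C; luciferase reagent was added for 10 min and luminescence read.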
# ELG1 genotox: inducers of genotoxicity in HEK293T ELG1-luciferase cells; HEK293T ELG1-luciferase reporter, luminescence, 16 h; Potency, µM (top dose mostly 46 µM), for the others: top-dose activity change, positive = activation, hits mostly activators; hit rate 1.3% among 330,000; AID 504466; further: % of control where 0% means no effect; nearly all actives have a fitted effect of over 60% in size
#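 ELG1-luciferase HEK293T cells, 2,000/well; compound pinned in; 16 hr, 37 °C, 5% CO2; ONE-Glo, 30 min RT; luminescence on CCD imager.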
# ELG1 repair inh: ELG1-dependent DNA repair inhibition; HEK293T ELG1-luciferase reporter, luminescence, 16 h; DNA damage induced by 5-fluorouridine; Potency, µM (doses to about 46.1 µM), inactives show at the highest dose activity change, negative = inhibition, usual class: inhibitors; hit rate 2.3% among 330,000; AID 504467; further: on the % scale 0 is the no-effect control and ±100 the full control effect; nearly all actives have a fitted effect of over 55% in size
#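 Step one: seed 2,000 cells per well. Step two: pin-transfer compound or DMSO alongside 5-fluorouridine. Step three: incubate 16 hr, 37 °C, 5% CO2. Step four: add ONE-Glo, wait 30 min, read luminescence.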
# FLuc modulator: firefly luciferase modulation, counter-screen for miR-21 project; P08659; purified FLuc, Km substrates, luminescence inhibition; Potency, µM (series often up to 57.5 µM), without a hit: at the highest dose activity change, negative = inhibition, hits mostly inhibitors; hit rate 6.9% among 360,000; AID 588342;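 further: plate controls were vehicle for no effect and reference inhibitor for full effect; nearly all actives have a fitted effect of over 55% in size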
# Target sequence (P08659 whole entry, looked up): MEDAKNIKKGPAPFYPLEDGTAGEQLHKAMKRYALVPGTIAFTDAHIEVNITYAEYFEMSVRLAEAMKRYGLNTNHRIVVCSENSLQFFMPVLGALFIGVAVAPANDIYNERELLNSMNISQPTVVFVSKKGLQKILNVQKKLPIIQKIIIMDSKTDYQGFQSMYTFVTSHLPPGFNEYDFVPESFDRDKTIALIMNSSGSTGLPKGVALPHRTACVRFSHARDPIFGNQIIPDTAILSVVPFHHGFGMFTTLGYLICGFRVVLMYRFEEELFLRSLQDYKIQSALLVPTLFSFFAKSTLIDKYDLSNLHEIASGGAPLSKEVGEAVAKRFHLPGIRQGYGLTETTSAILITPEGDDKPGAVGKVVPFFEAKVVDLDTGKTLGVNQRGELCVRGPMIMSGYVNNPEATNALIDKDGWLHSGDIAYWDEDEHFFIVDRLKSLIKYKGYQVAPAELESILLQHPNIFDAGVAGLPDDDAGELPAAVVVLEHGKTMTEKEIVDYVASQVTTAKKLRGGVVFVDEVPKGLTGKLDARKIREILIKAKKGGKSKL
#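 Purified P. pyralis luciferase (10nM final) with 10uM D-luciferin and 10uM ATP (Km levels) in 50mM Tris acetate pH 7.5, 10mM Mg acetate, 0.01% Tween-20, 0.05% BSA; qHTS 6-point titration, ~60 µM downward; luminescence read.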
# SMN2 splice up: enhancers of SMN2 splice variant expression; HEK293 SMN2-luciferase splicing reporter, luminescence, 30-36 h; Potency, µM (series often up to 46.1 µM), for the others: top-dose activity change, positive = activation, actives largely listed as activators; hit rate 2.8% among 210,000; AID 1458; further: % of control where 0% means no effect; nearly all actives have a fitted effect of over 55% in size
#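 HEK293 cells carry an SMN2 […]–luciferase reporter in which exon 7 inclusion puts luciferase in frame. Cells were plated 10-12 h before compound addition, then incubated 30-36 h at 37C. ONE-Glo luminescence was read; sodium butyrate at 4.5 mM final served as control.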
# Rab9 prom act: Rab9 promoter activation; hit rate 2.8% among 320,000; Huh7 Rab9 promoter-luciferase reporter, luminescence, 24 h; AID 485297; Potency, µM (highest dose often 9.22 µM), for inactives: at the highest dose activation, negative = inhibition, actives largely listed as activators; further: % of control where 0% means no effect; nearly all actives have a fitted effect of over 60% in size
#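 Using Huh7 cells stably transfected with Rab9 promoter–luciferase, compounds were incubated 24 h at 37 °C, 5% CO2; luciferase luminescence was read 10 min after reagent addition.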
# The depositor's hits bear a star; ? = inconclusive; . = no result shown; [ ] = dose if it differs, or a comment. The call rests on the fitted dose curve; in most records, active means well fitted curve in the direction sought with a large enough effect; inconclusive means small, poorly fitted or top-dose-only effect, or another doubt; inactive means no such curve, though single readings can be large; an effect the other way counts as inactive or inconclusive. Potency means the concentration at half of the fitted maximal effect.
SMILES,NPC1 prom act,ELG1 genotox,ELG1 repair inh,FLuc modulator,SMN2 splice up,Rab9 prom act
Nc1ncnc2c1ncn2[C@@H]1O[C@H](CNCC(O)CO)[C@@H](O)[C@H]1O (stereo not given in full),.,6.4%,13.2%,.,.,.
Cc1cc(C)nc(NC(=O)c2ccc([N+](=O)[O-])o2)n1,-0.2%,-2.5%,-9.2%,5.8%,1.8%,3.4%
O=C(/C=C/Nc1ccc(F)cc1F)c1ccco1,?,0.461µM*,?,0.213µM*,2.82µM*,3.55µM*
COC(=O)N/N=C/c1cn(Cc2ccccc2Cl)c2ccccc12,-3.9%,-1.4%,-14.1%,1.4%,-62.3%,2.0%
Cc1ccc(CCNC(=O)c2cccc(Nc3nc4ccccc4nc3-n3nc(C)cc3C)c2)cc1,.,.,.,-5.6%,-2.0%,.
CCCCN1CCc2c([nH]c3ccc(C)cc23)C1=O,2.82µM*,26.5%,?,2.39µM*,?,3.55µM*
COc1ccc(NC(=O)CCSc2ccc(C)cc2)cc1,-1.1%,-0.4%,6.8%,3.0%,-4.6%,-4.6%
CCn1cc(C(=O)N2CCN(c3ccccc3)CC2)c(=O)c2cc(S(=O)(=O)N3CCCC3)ccc21,.,.,.,0.0%,0.7%,.
O=C(Nc1cccc(Cl)c1)O/N=C\c1ccncc1,-0.5%,0.3%,6.3%,?,.,1.0%
Cc1cc2c(c(SCC#N)n1)C(=O)OC2,0.2%,-0.6%,7.2%,0.3%,-7.9%,-1.1%
COc1cccc(C(=O)Nc2nc3ccccc3s2)c1,3.55µM*,4.11µM*,?,2.13µM*,.,2µM*
CCOc1cccc(/C=N/N=C/c2cccc(OCC)c2O)c1O,14.5%,3.0%,23.8%,-11.3%,.,12.1%
O=C(CSc1nnc2ccccn12)c1ccc(Cl)cc1,22.6%,?,?,?,-8.4%,3.55µM*
CC1CCCN(c2ccc(C(=O)Nc3ccc4c(c3)OCO4)cc2[N+](=O)[O-])C1 (stereo not given),-3.1%,-4.3%,20.6µM*,?,3.5%[1.84 µM],0.8%
CN(Cc1ccccc1)C(=O)CCSc1nc(-c2ccc3c(c2)OCO3)cc(C(F)(F)F)n1,-1.3%,-9.5%,16.4µM*,2.8%,-35.7%,-6.3%
CCOc1ccccc1C(=O)Nc1cc(-c2nc3cccnc3s2)ccc1C,.,.,.,9.53µM*,.,.
CCN1CCN(c2nnc(-c3ccccc3)c3ccccc23)CC1,1.9%,-3.2%,-8.9%,-4.6%,.,-0.3%
O=C(c1cc(-c2ccccc2Cl)nc2ccccc12)N1CCN(c2ccccn2)CC1,.,-9.2%,23.1µM*,.,.,.
COc1ccccc1NC(=O)C(Cc1ccccc1)NS(=O)(=O)c1ccc2c(c1)c(=O)n(C)c(=O)n2C (stereo not given),.,.,.,-5.8%,-6.0%,.
Cc1ccccc1NC(=O)c1ccc2c(c1)N(C)CCS2,?,?,?,10.7µM*,.,?
COc1ccccc1CC(=O)N(Cc1ccccc1)c1ccc(C)cc1,-1.1%,1.8%,-4.7%,?,.,0.3%
O=C(C1=C[C@@H](c2ccc(Br)cc2)C[C@@H](OCc2ccc(CO)cc2)O1)N1CCN(Cc2ccccc2)CC1,1.9%,-14.7%,23.1µM*,-1.8%,.,-1.7%
CCn1c2ccccc2c2cc(NC(=O)c3cccc(OC)c3)ccc21,?,6.0%,-9.3%,16.9µM*,?,?
Cc1csc(SCC(=O)Nc2nccs2)n1,12.9%,13.7%,?,-2.7%,.,-3.7%
COc1ccc2[nH]cc(/C=C/C(=O)c3ccccc3)c2c1,3.16µM*,?,?,3.38µM*,.,1.58µM*
SMILES,NPC1 prom act,ELG1 genotox,ELG1 repair inh,FLuc modulator,SMN2 splice up,Rab9 prom act
CN1C(=O)c2cccc3c(S(=O)(=O)Nc4ccccc4F)ccc1c23,-7.8%,5.8µM*,?,0.3%,.,-0.3%
Cc1ccc(OCC(=O)Oc2cccc(C)c2C)cc1,2.2%,-0.5%,26.3%,?,.,-0.3%
O/N=C1/CC/C(=N\O)c2nn(-c3ccccc3)nc21,17.9%,10.7%,-6.8%,?,?,23.5%
O=C(c1cc(-c2ccc(Cl)cc2)on1)N1CCCC1,0.562µM*,2.91µM*,?,2.13µM*,.,0.447µM*
COc1ccc(NC(=O)CNc2cc(C)ccc2C)cc1S(=O)(=O)N1CCOCC1,-3.7%,1.0%,-14.5%,-1.8%,.,0.3%
CC(C)(C)NC(=S)NNC(=O)c1ccc2ncccc2c1,?,24.1%,?,?,14.1µM*,0.501µM*
CCn1cc(/C=C/C(=O)c2ccc(O)cc2)c(C)n1,?,10.3µM*,?,10.7µM*,.,?
O=C(Nc1ccc(Cl)cc1N1CCOCC1)C1CCCCC1,-5.2%,-8.1%,9.9%,2.5%,.,0.0%
O=C(Nc1ccc2c(c1)OCCO2)c1cccc(S(=O)(=O)N2CCOCC2)c1,?,?,?,?,?,4.47µM*
Fc1ccc(CSc2nnc(-c3ccncc3)o2)cc1,13.6%,-21.3%,?,-2.2%,-30.2%,2.1%
O=C(Nc1nc2ccccc2[nH]1)c1cccc(Br)c1,?,2.06µM*,?,2.39µM*,.,3.55µM*
CCC(CC)C(=O)Nc1cccc(C(=O)Nc2ccc3c(c2)OCO3)c1,27.0%,11.2%,?,?,8.91µM*,18.5%
CC(c1ccon1)N(C)C(=O)CCc1nnc(CCCCc2ccccc2)o1 (stereo not given),-0.2%,1.2%,8.7%,-14.0%,.,7.9%
O=C(NCc1ccc(N2CCCC2=O)cc1)Nc1cccc(Cl)c1,-1.9%,12.0%,?,1.3%,.,-11.2%
Cc1ccnc(NC(=O)CCCc2ccccc2)c1,?,18.1%,?,23.9µM*,?,?
CCC(OC(=O)C1=Cc2ccccc2OC1)C(=O)NCc1ccco1 (stereo not given),-4.5%,-5.6%,-7.7%,4.9%,.,-2.4%
O=C(CN1C(=O)NC2(CCCC2)C1=O)NNC(=O)c1ccc(Cl)cc1,0.4%,0.3%,4.6%,-2.8%,.,-2.5%
CCOC(=O)c1cccc(NC(=O)c2ccc(N(C)C)cc2)c1,0.398µM*,7.5%,?,1.69µM*,?,0.282µM*
Cc1c(C(=O)Nc2ccc(S(=O)(=O)NCC3CCCO3)cc2)cccc1[N+](=O)[O-] (stereo not given),-2.0%,-6.4%,-15.2%,-1.1%,.,-3.2%
CCCc1cc2c(=O)c(-c3ccc4c(c3)OCCO4)coc2cc1OC(=O)c1ccco1,1.26µM*,18.1%,?,5.36µM*,?,1.58µM*
CC(=O)COc1ccc2c(C)c(-c3ccccc3)c(=O)oc2c1,?,6.9%,?,16.9µM*,-7.0%,3.16µM*
COc1ccc(CCNC(=O)CCCCn2c(=O)c3ccccc3n(Cc3cccc(C)c3)c2=O)cc1OC,.,.,.,-3.6%,-4.8%,.
COCC(C)n1c(C)cc(C(=O)COC(=O)c2ccc3ncsc3c2)c1C (stereo not given),0.5%,?,16.2%,16.9µM*,-17.4%,15.5%

# High-throughput results: PubChem BioAssay, National Center for Advancing Translational Sciences (NCATS)
